Screens deposited in PubChem BioAssay by several laboratories.
In the library only some 4.1% were active in any assay of this set; here they are far more common.
DAX1 inh-1 = DAX1 (NR0B1) inhibition, primary screen. HEK293T StAR-luciferase reporter, SF-1/DAX-1 repression relief. inhibition, % at 6.8 µM. 370,000 tested, 1.1% active;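 active = inhibition above the mean over all tested compounds plus 3 SD, cut at about 3.6% in these data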;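 note: higher inhibition means more luminescence from relief of DAX-1 repression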
PolyA inhibitor = yeast polyadenylation inhibition | 300,000 tested, 0.02% active | S. cerevisiae SKY197-pL101 polyadenylation reporter, beta-gal luminescence; efflux-impaired pdr1/pdr3 knockout yeast; score 100 = 6 SD above DMSO | AID 1875 | activity score, % at 12 µM;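 active = lowest replicate activity score at least 50, where 100 means six control SD above control mean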;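 note: yeast exposed to compound for 9 h at 30 °C; higher score means more reporter readthrough which indicates perturbed polyadenylation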
DAX1 inh-2 = NR0B1 (DAX1) inhibition; P51843; HEK293 Gal4-DAX1 luciferase reporter, luminescence; inhibition, % at 6.75 µM; 340,000 tested, 0.99% active; AID 504766;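 active = inhibition above the mean over all tested compounds plus 3 SD, cut at about 4.2% in these data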;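 note: inhibition shows as a rise in luminescence from relieved DAX1 repression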
Target sequence (P51843 207-470 limits assumed): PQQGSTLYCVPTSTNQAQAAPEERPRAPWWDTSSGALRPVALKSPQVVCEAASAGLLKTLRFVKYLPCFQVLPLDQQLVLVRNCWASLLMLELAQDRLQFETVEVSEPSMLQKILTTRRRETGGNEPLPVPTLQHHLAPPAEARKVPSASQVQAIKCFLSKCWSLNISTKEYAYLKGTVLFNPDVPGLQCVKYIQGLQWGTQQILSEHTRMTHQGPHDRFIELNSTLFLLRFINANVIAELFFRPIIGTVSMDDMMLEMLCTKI
ssDAF-12 act = S. stercoralis DAF-12 activation, primary screen | 370,000 tested, 1% active | activation, % at 6.8 µM | HEK293 ssDAF-12/GRIP1 lit1-tk-luc reporter, luminescence; % of 3 µM dafachronic acid response | AID 652126;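 active = activation above the mean over all tested compounds plus 3 SD, cut at about 0.9% in these data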
hgDAF-12 ag = agonists of H. glycines DAF-12 nuclear receptor | HEK293 GAL4-hgDAF12 UAS-luciferase reporter, agonist luminescence; normalized to butyrate control | activation, % at 6.8 µM | 370,000 tested, 1.8% active | AID 687014;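 active = activation above a cutoff set at the mean of all screened compounds plus 3 SD, cut at about 10% in these data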
hcDAF-12 act = H. contortus DAF-12 activation, primary screen; activation, % at 6.8 µM; HEK293 hcDAF-12 lit1-tk-luc reporter, luminescence; 0% DMSO, 100% Δ7-dafachronic acid; 370,000 tested, 1.4% active; AID 652067;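 active = activation above the mean of all tested compounds plus 3 SD, cut at about 5.5% in these data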
DAX1 inh confirm = confirmation of human DAX1 (NR0B1) inhibitors | shares compounds with DAX1 inh-1 | HEK293T StAR-promoter luciferase reporter, SF-1/DAX-1 repression | inhibition, % at 6.8 µM | 2,400 tested, 87% active;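 active = inhibition above the average of every tested compound plus 3 SD, cut at about 3.8% in these data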;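 note: active compounds raise luminescence by relieving repression of the StAR reporter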
Target sequence (P51843 whole entry, looked up): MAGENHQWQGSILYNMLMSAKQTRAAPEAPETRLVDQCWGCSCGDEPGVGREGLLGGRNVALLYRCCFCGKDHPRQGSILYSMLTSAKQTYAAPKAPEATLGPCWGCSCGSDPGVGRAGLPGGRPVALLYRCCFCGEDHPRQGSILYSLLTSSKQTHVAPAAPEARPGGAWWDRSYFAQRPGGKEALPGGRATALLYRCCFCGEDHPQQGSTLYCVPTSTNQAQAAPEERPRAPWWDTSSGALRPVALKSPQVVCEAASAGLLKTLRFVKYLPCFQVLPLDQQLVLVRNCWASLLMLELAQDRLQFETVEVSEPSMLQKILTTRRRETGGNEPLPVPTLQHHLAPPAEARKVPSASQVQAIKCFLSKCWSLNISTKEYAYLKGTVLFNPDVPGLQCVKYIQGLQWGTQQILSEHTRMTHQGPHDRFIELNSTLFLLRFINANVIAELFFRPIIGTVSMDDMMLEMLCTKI
SF1 mutant ctr = counter-screen for DAX1 inhibitors: nonselective inhibitors with SF-1 AF2 mutant; HEK293 StAR-luciferase, luminescence; inhibition, % at 6.8 µM; shares compounds with DAX1 inh-1; 2,400 tested, 78% active;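 active = inhibition above the mean of all tested compounds plus 3 SD, cut at about 3% in these data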
Large screens that a line does not name were inactive (follow-up assays come after a bar, where shown).

COC(=O)[C@]12C[C@H](CC(=O)N3CCOCC3)C(=O)N(Cc3cccc4ccccc34)C1=C[C@H](COCc1ccccc1)O[C@@H]2C	none (no result: PolyA inhibitor, DAX1 inh-2)
O=C(CSc1nc2ccccc2[nH]1)NN=Cc1ccccc1C(=O)O	DAX1 inh-1 5.5, hcDAF-12 act 5.9 (no result: PolyA inhibitor, DAX1 inh-2) | DAX1 inh confirm 12.0 | SF1 mutant ctr 7.8
COc1ccc(-n2c(=S)[nH]c3c(oc4ccccc43)c2=O)cc1	none
CCn1c(SCc2ccc(C(C)(C)C)cc2)nnc1-c1ccc(C(C)(C)C)cc1	none (no result: PolyA inhibitor, DAX1 inh-2)
Cc1cnc(NC(=O)CCCNC(=O)c2ccc(Cl)cc2)s1	DAX1 inh-1 5.5 (no result: PolyA inhibitor) | DAX1 inh confirm inactive | SF1 mutant ctr 3.2
O=C(Nc1nnc(-c2ccccc2)s1)c1ccccc1F	DAX1 inh-1 5.5, hgDAF-12 ag 11 | DAX1 inh confirm 7.7 | SF1 mutant ctr 5.2
CC(c1ccccn1)N(C)C(=O)c1ccc2nc(Cc3ccccc3F)oc2c1 (stereo not given)	DAX1 inh-1 4.8 | DAX1 inh confirm 5.3 | SF1 mutant ctr 4.4
CC[C@@H](C)[C@H](C(CC(=O)N1CCCC1[C@@H](OC)[C@H](C)C(=O)N[C@H](Cc1ccccc1)c1nccs1)OC)N(C)C(=O)[C@H](NC(=O)[C@@H](C(C)C)N(C)C)C(C)C (stereo not given in full)	DAX1 inh-1 7.7 (no result: PolyA inhibitor) | DAX1 inh confirm 30 | SF1 mutant ctr inactive
C/C(=N\NC(=O)c1ccco1)c1ccc(NC(=O)C(F)(F)F)cc1	DAX1 inh-1 7.2 | DAX1 inh confirm inactive | SF1 mutant ctr inactive
O=C1CC(Sc2ncccn2)C(=O)N1c1ccccc1C(F)(F)F (stereo not given)	none
CCCN1CCc2c(sc(NC(=O)CCS(=O)(=O)c3ccccc3)c2C(=O)OC)C1	DAX1 inh-1 7.3 | DAX1 inh confirm 7.9 | SF1 mutant ctr 4.7
O=C(/C=C/c1ccc(S(=O)(=O)N2CCOCC2)cc1)NCc1ccccc1F	DAX1 inh-1 5.0 (no result: PolyA inhibitor) | DAX1 inh confirm inactive | SF1 mutant ctr inactive
O=C(CSc1nnc(NC(=O)c2ccccc2F)s1)NCc1ccco1	DAX1 inh-1 6.3 | DAX1 inh confirm 5.9 | SF1 mutant ctr 6.4
Cn1nccc1C(=O)Nc1ccc2c(c1)OCO2	DAX1 inh-1 4.7 | DAX1 inh confirm 5.8 | SF1 mutant ctr 3.9
O=S1(=O)c2ccc(N3CCSCC3)cc2Oc2ccccc2CN1Cc1cn(Cc2cccc(C(F)(F)F)c2)nn1	none (no result: PolyA inhibitor, DAX1 inh-2)
CC1CCN(C(=O)CNC(=O)c2ccc(Br)o2)CC1	DAX1 inh-1 4.9 (no result: PolyA inhibitor) | DAX1 inh confirm inactive | SF1 mutant ctr inactive
C[C@H]1[C@@H](Cc2cc(Cl)cc(Cl)c2)N(c2ccccc2)c2ccccc2CN1Cc1ccccc1	DAX1 inh-1 5.0 (no result: PolyA inhibitor, DAX1 inh-2) | DAX1 inh confirm inactive | SF1 mutant ctr inactive
Cc1cc(O)ccc1Nc1cc(-c2cccc(N)c2)ncn1	none (no result: PolyA inhibitor, DAX1 inh-2)
COC(=O)c1c(-c2ccc(OC)cc2)c2c(c3c4cc(OC)ccc4n(S(=O)(=O)c4ccc(C)cc4)c13)C(=O)N(C)C2	none (no result: PolyA inhibitor, DAX1 inh-2)
Cc1ccc(NC(=O)CSc2nc3c([nH]c4ccccc43)c(=O)n2C)cc1	none
CC(=O)N1C[C@@H](CO)[C@@H](N(C)C(=O)Nc2cccc3ccccc23)C[C@H]1c1ccccc1	none (no result: PolyA inhibitor, DAX1 inh-2)
COC(=O)C1CCN(C2CN(Cc3cn(Cc4ccc(C(F)(F)F)cc4)nn3)S(=O)(=O)C2)CC1 (stereo not given)	none (no result: PolyA inhibitor, DAX1 inh-2)
CCCn1cnc2cc(NCc3ccccn3)ccc21	DAX1 inh-1 5.0 | DAX1 inh confirm 3.8 | SF1 mutant ctr inactive
N#Cc1cccnc1N1CCN(C(c2ccnc3ccccc23)c2nnnn2-c2ccc3c(c2)OCCO3)CC1 (stereo not given)	none (no result: PolyA inhibitor, DAX1 inh-2)
CCOC(=O)C(C)n1nc(/C=C/c2ccc(OC)cc2)ccc1=O (stereo not given)	none
Cc1[nH]c2ccc(C(=O)NC3CCC(C)CC3)cc2c1C (stereo not given)	DAX1 inh-1 5.4, hgDAF-12 ag 12.6 | DAX1 inh confirm 6.8 | SF1 mutant ctr 3.3
CSc1ccc(CC(=O)N2CCC(n3nccc3NC(=O)C3CC3)CC2)cc1	DAX1 inh-1 6.0, hgDAF-12 ag 12.3 | DAX1 inh confirm inactive | SF1 mutant ctr inactive
CCOc1ccc(/C=N/Nc2ccc(Cl)nn2)c(O)c1	none
O=C(N1CCOCC1)N1CC[C@H]2[C@H](CCCN2Cc2ccccc2)C1	none (no result: PolyA inhibitor, DAX1 inh-2)
O=C(NCC1CCCO1)c1cc2ccccc2cc1O (stereo not given)	DAX1 inh-1 5.0 | DAX1 inh confirm 6.1 | SF1 mutant ctr 4.3
C=C[C@@]1(C)CC(=O)[C@]2(O)[C@@]3(C)[C@@H](O)CCC(C)(C)[C@@H]3[C@H](O)[C@H](OC(C)=O)[C@@]2(C)O1	DAX1 inh-1 9.6 | DAX1 inh confirm 22.2 | SF1 mutant ctr inactive
COC(=O)C1CN(Cc2ccc(F)cc2)CCS(=O)(=O)N1Cc1cn(Cc2ccc(F)cc2)nn1 (stereo not given)	none (no result: PolyA inhibitor, DAX1 inh-2)
C#CCOCCOCCOCCNc1nc(N2CCN(C(=O)[C@H]([C@@H](C)CC)n3cc(CCCCN)nn3)CC2)nc(N2CCN(C(=O)[C@H](Cc3ccc(O)cc3)n3cc(CCO)nn3)CC2)n1	none (no result: DAX1 inh-1, PolyA inhibitor, DAX1 inh-2)
CCC(=O)C1CCCN(C(=O)CCc2nnc(-c3ccc(C(C)=O)s3)o2)C1 (stereo not given)	DAX1 inh-1 5.3, hcDAF-12 act 6.0 | DAX1 inh confirm 6.8 | SF1 mutant ctr 4.8
CC(C)c1cc(C(C)C)c(S(=O)(=O)N2CCC(C(=O)NCc3cccs3)CC2)c(C(C)C)c1	none (no result: PolyA inhibitor, DAX1 inh-2)
O=C(Nc1ccc(F)cc1F)c1ccc2ncsc2c1	DAX1 inh-1 4.9 | DAX1 inh confirm inactive | SF1 mutant ctr inactive
CCN(CC)c1ccc(NC(=O)CSc2nnc(SCc3ccc(Cl)cc3)s2)cc1	none (no result: PolyA inhibitor, DAX1 inh-2)
CCCn1cc(C(=O)Nc2ccc(Oc3cccnc3)cc2)c2ccccc21	none (no result: PolyA inhibitor, DAX1 inh-2)
O=S(=O)(NCc1ccc2c(c1)OCO2)c1ccc(F)c(F)c1	none
O=C(COC(=O)c1ccc(O)cc1O)c1ccc(Cl)cc1	DAX1 inh-1 5.8 | DAX1 inh confirm 5.4 | SF1 mutant ctr inactive
CC[C@@H](CCCc1ccccc1OC)CCS(=O)(=O)C(C)(C)C	none (no result: PolyA inhibitor, DAX1 inh-2)
COc1ccc(C(CNC(=O)c2cccc(S(=O)(=O)Nc3ccccc3OC)c2)N2CCCCC2)cc1 (stereo not given)	DAX1 inh-1 6.9 (no result: PolyA inhibitor) | DAX1 inh confirm 5.9 | SF1 mutant ctr 4.2
C=CCn1c(C)nnc1SCC(=O)Nc1nccs1	none
CCOC(=O)C1=C(C(=O)OCC)C2N(Cc3ccc(C(F)(F)F)cc3)c3ccccc3[C@@]23C[C@@H](C(=O)OC)N(S(=O)(=O)c2ccc(OC)cc2)C3=N1 (stereo not given in full)	none (no result: PolyA inhibitor, DAX1 inh-2)
COc1ccc(NC(=O)CN(C)C(=O)CSc2nc3ccccc3s2)cc1	DAX1 inh-1 5.0 | DAX1 inh confirm inactive | SF1 mutant ctr inactive
Cc1ccc(CNC(=O)Cc2noc3ccccc23)cc1	DAX1 inh-1 9.5, hgDAF-12 ag 11 | DAX1 inh confirm 8.2 | SF1 mutant ctr 4.8
Cc1cccc2c1-c1sc(C(=O)N3CCCCC3)cc1CO2	DAX1 inh-1 5.3 | DAX1 inh confirm 9.6 | SF1 mutant ctr 5.7
